Each structure is given as a SMILES string. The panel holds about 83,000 compounds, 20% with a hit somewhere; the sample as a whole holds those more often.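 Interpretation: 100, growth as untreated; towards 0, rising growth inhibition; 0, no net growth; 0 to -100, cell death. Compounds scoring below 10 were considered active.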 A number with no mark means an inactive call. Activity calls are given as the source filed them.

The subject of this assay is OVCAR-5 ovarian. The assay is described as follows: NCI-60 one-dose screen, 48 h (100 = growth as untreated, 0 = no growth, -100 = all killed). The following applies: 10 µM unless noted.
As for `COc1ccc2c(c1)C(=O)/C(=C/c1cccc(OCC(=O)c3ccccc3)c1)CC2`, the growth was 102%.

`NC(=Nc1ccccc1)SCCCCSC(N)=Nc1ccccc1`: the growth was 83.3%.

For `CC/C(=C\c1ccc(N(C)C)cc1)c1ccncc1`, the growth was 74%.

As to `CCOC(=O)c1cc(-c2cccnc2)nc2c(Cl)cc(Cl)cc12`, the growth is 92%. Turning to `Clc1ccc(-n2cnc3c(Cl)ncnc32)cc1Cl`, the growth is 82.5%. In the case of `O=C(CSCC(=O)N/N=C/c1ccccc1O)N/N=C\c1ccccc1O`, the growth was 56.2%. `COc1ccc(C(=O)COc2cccc(/C=C3\Oc4ccc5ccccc5c4C3=O)c2)cc1`: the growth was 103%. On to `CC(=O)NC1(C(=O)O)CCCC1`, for which the growth was 158%. `CCOC(=O)C1=NN(c2ccc(Cl)cc2)C2C3N(c4ccc(Cl)cc4)N=C(C(=O)OCC)N3c3ccccc3N12` (configuration not stated): the growth is 101%. The result for `CC(=O)Oc1ccc(C23c4ccccc4C2(OC(C)=O)c2cc(OC(C)=O)ccc23)cc1` (configuration not stated) reads 86%. The result for `COc1ccc(/C=C2\NC(=S)NC2=O)cc1` reads 95.2%; that for `O=C(/C=C/c1ccccc1)CC(c1ccccc1)N1CCOCC1` (configuration not stated), 98.7%; that for `CCn1c2ccccc2c2ccc(C(C)=O)cc21`, 89.9%. `Cc1ccc(C=C2C(Cl)=C(Cl)C(Cl)=C2Cl)cc1`: the growth was -80.7% (active).

Regarding `Cc1ccccc1NC(=O)c1cc2ccccc2cc1O`, the growth is 77.9%. In the case of `c1ccc(-n2nnnc2-c2cccc3ccccc23)cc1`, the growth is 35.5%.

On to `Nc1ccccc1-c1ccc([N+](=O)[O-])cc1`, for which the growth was 75%. The result for `c1cnc2ccc3ncccc3c2c1` reads 164%; that for `CC(=O)n1c2ccccc2c2ccccc21`, 89.3%; that for `CC1=CC(=O)C(C(C)=Nc2ccccc2Cl)C(=O)O1` (configuration not stated), 151%. In the case of `COc1c(O)cc2oc3cc(O)c(CC=C(C)C)c(O)c3c(=O)c2c1C/C=C(\C)CCC=C(C)C`, the growth is 84.7%. Take `CCOC(=O)c1ccccc1OC(=O)NNc1ccccc1`: the growth is 83.7%. As for `O=C(/C=C/c1cc2ccccc2[nH]c1=O)c1ccc(O)cc1`, the figure is 78.6%; as for `COc1cc(/C=C2\COc3ccc(O)cc3C2=O)cc(OC)c1`, 73.7%; as for `ClC1=C(Cl)C(Cl)=C(Cl)C1=C/C=C/c1ccccc1`, -77.9% (active). With `COc1cccc(CCC2C(=O)CCCC2=O)c1`, the growth was 103%. Regarding `CSc1ncc2ncn(C3OC(CO)C(O)C3O)c2n1` (configuration not stated), the growth was 156%.

Regarding `CN(C)CCCN1c2nc3ccccc3cc2Sc2cc3ccccc3nc21`, the growth was -58.5% (active). The result for `Cc1c(C)c(N2C(=O)C=CC2=O)c(C)c(C)c1N1C(=O)C=CC1=O` reads 91%.

Turning to `CC12CCC3C(CCC4CC(=O)/C(=C\O)CC43C)C1CCC(=O)O2` (configuration not stated), the growth is 95.7%. As for `CC(C)C/C(=N\NC(=O)c1ccncc1)c1cc(Cl)ccc1O`, the figure is 37.3%; as for `OC(Cc1cccnc1)c1ccccc1` (configuration not stated), 92.8%. As for `Cn1cnc([N+](=O)[O-])c1S(=O)(=O)Oc1ccc(Cl)cc1`, the growth was 102%. As for `O=C(N1CCC(CN=c2cc3n(-c4ccc(Cl)cc4)c4ccccc4nc-3cc2Nc2ccc(Cl)cc2)CC1)N1CC1`, the figure is -78.3% (active); as for `CN1COc2ccc3ccccc3c2C1`, 77%; as for `CCCCCCCC1(C)NC(=O)NC1=O` (configuration not stated), 163%. The result for `CC(O)c1nc2c(c(=O)n(C)c(=O)n2C)n1C` (configuration not stated) reads 104%.

(Values after PubChem BioAssay (NCI).)
